From PubChem BioAssay (NCI) come the findings set out here.

Among the test systems are NCI-H23 lung; NCI-H226 lung; NCI-H322M lung; HOP-62 NSCLC; NCI-H460 lung; HOP-92 NSCLC; NCI-H522 lung; A549/ATCC NSCLC; 786-0 renal; COLO 205 colon.
Common to all, as to experiment: NCI-60 one-dose screen, 48 h (100 = growth as untreated, 0 = no growth, -100 = all killed)
Holding throughout (details): 10 µM unless noted

Molecules are shown by their SMILES. Compounds without any hit were thinned out: in the full panel of roughly 83,000, 20% have a hit.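 A percent growth of 40 corresponds to 60% growth inhibition; 0 means no net growth; -100 means all cells died. Active threshold: below 10.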 A number with no mark means an inactive call. Active and inactive are the calls of the source.

`C=C1C(=O)O[C@H]2[C@H](O)[C@@H](C)CCC/C(C)=C/CC[C@@]3(C)O[C@@H]3C[C@@H]12`: the growth with NCI-H23 lung is 95.3%; with NCI-H226 lung, 80.9%; in the experiment on NCI-H322M lung, 81%; in the experiment on HOP-62 NSCLC it was 96.3%; in the experiment with NCI-H460 lung, 91.4%; with HOP-92 NSCLC, 58%. For the same compound, the growth with NCI-H522 lung was -17.3% (active); in the experiment with A549/ATCC NSCLC it was 80.7%; with 786-0 renal, 93.7%; in the experiment with COLO 205 colon it was 90.7%.
Regarding `CCCn1c(=S)sc2c(Cl)nc(C)nc21`, the growth with NCI-H23 lung was 110%; with NCI-H226 lung, 91.6%; with NCI-H322M lung, 93.6%; in the experiment with HOP-62 NSCLC it was 104%; with NCI-H460 lung it was 88.5%; with HOP-92 NSCLC it was 99.3%. The growth in the experiment with NCI-H522 lung is 33%; in the experiment with A549/ATCC NSCLC, 117%; in the experiment with 786-0 renal, 106%; in the experiment on COLO 205 colon, 43.5%.
In the case of `O=C1c2ccccc2C(=O)c2c(N=Nc3sc(=O)[nH]c3S)cccc21`, the growth with NCI-H23 lung was 96.3%; in the experiment on NCI-H226 lung it was 110%; in the experiment on NCI-H322M lung, 99%; in the experiment with HOP-62 NSCLC, 99.3%; in the experiment on NCI-H460 lung, 95.9%; in the experiment on HOP-92 NSCLC, 92.9%. For the same compound, the growth is 83.1% in the experiment with NCI-H522 lung, 98.1% in the experiment on A549/ATCC NSCLC, 107% with 786-0 renal and 98.9% in the experiment with COLO 205 colon.
Regarding `COc1ccc(C(=O)c2cc(OC)c(OC)c(OC)c2)cc1/C=C/C(=O)c1ccc(OC)c(OC)c1`, the growth with NCI-H23 lung is 32.2%; in the experiment with NCI-H226 lung, 55.6%; with NCI-H322M lung, 54.7%; in the experiment with HOP-62 NSCLC, 58.6%; in the experiment with NCI-H460 lung it was 18.4%; with HOP-92 NSCLC, 39.4%. Besides, the growth is 3.99% (active) with NCI-H522 lung, 57.1% in the experiment on A549/ATCC NSCLC, 55.9% in the experiment on 786-0 renal and 31.3% in the experiment on COLO 205 colon.
On to `CC(=O)c1cc(C(=O)c2ccc3c(c2)Sc2ccccc2N3)c2cc(C)ccn12`, for which the growth is 16.5% with NCI-H23 lung; 56.6% in the experiment with NCI-H226 lung; 35.1% with NCI-H322M lung; 21.1% in the experiment on HOP-62 NSCLC; 1.02% (active) in the experiment on NCI-H460 lung; 42.6% in the experiment on HOP-92 NSCLC. In addition, the growth with NCI-H522 lung is -47.9% (active); with A549/ATCC NSCLC, 14.5%; in the experiment with 786-0 renal it was 9.68% (active); in the experiment on COLO 205 colon, -62.2% (active).
On to `O=c1[nH]c(-c2cn(-c3ccc(Cl)cc3)nn2)nc2ccccc12`, for which the growth in the experiment with NCI-H23 lung is 77.6%; with NCI-H226 lung it was 65.5%; in the experiment on NCI-H322M lung, 52.4%; in the experiment on HOP-62 NSCLC it was 52.5%; with NCI-H460 lung, 74.7%; in the experiment on HOP-92 NSCLC, 62.9%. Moreover, the growth in the experiment on NCI-H522 lung was 67.8%; with A549/ATCC NSCLC, 61.2%; in the experiment on 786-0 renal, 31.9%; with COLO 205 colon, 99.2%.
Turning to `O=C1N=C(c2c(-c3[nH]c(=O)c4ccc(Br)cc4c3O)c(O)c3ccccc3c2O)C(=O)c2cc(Br)ccc21`, the growth in the experiment on NCI-H23 lung is -43% (active); in the experiment with NCI-H226 lung it was -30.4% (active); in the experiment on NCI-H322M lung, -3.29% (active); with HOP-62 NSCLC, -52.9% (active); in the experiment with NCI-H460 lung, -80.9% (active); in the experiment with HOP-92 NSCLC, -13.2% (active). Besides, the growth in the experiment on NCI-H522 lung is -31.4% (active); with A549/ATCC NSCLC it was -32.2% (active); in the experiment with 786-0 renal it was -63.2% (active); in the experiment on COLO 205 colon it was 73.1%.
As to `CNC(=O)Cc1nc(-c2cccc(NS(=O)(=O)c3c(F)cccc3F)c2F)c(-c2ccnc(Nc3ccccc3)n2)s1`, the growth was 56% in the experiment on NCI-H23 lung; 74.3% in the experiment on NCI-H226 lung; 60.8% in the experiment with NCI-H322M lung; 43.3% in the experiment on HOP-62 NSCLC; 94% in the experiment with NCI-H460 lung; 17.3% in the experiment on HOP-92 NSCLC. In addition, the growth in the experiment on NCI-H522 lung was 54.8%; with A549/ATCC NSCLC it was 55.3%; in the experiment on 786-0 renal, 64%; with COLO 205 colon, 7.06% (active).
Regarding `Cc1ccc(C(=O)c2sc3nc4c(cc3c2N)CCCC4)c(C)c1`, the growth was 35.1% in the experiment with NCI-H23 lung; 60.1% in the experiment on NCI-H226 lung; 29.5% in the experiment on NCI-H322M lung; 39.6% with HOP-62 NSCLC; 14% with NCI-H460 lung; 27.4% in the experiment with HOP-92 NSCLC. Also, the growth in the experiment with NCI-H522 lung is -0.883% (active); in the experiment on A549/ATCC NSCLC, 19.2%; in the experiment with 786-0 renal it was 35.2%; in the experiment on COLO 205 colon it was 3.68% (active).
Regarding `COc1cc(OC)c(C(=O)/C=C/c2cccc(C(F)(F)F)c2)c(OC)c1`, the growth was 5.06% (active) in the experiment on NCI-H23 lung; 25.1% in the experiment with NCI-H226 lung; 13.2% in the experiment with NCI-H322M lung; 18.7% in the experiment on HOP-62 NSCLC; -1.87% (active) with NCI-H460 lung; 2.76% (active) in the experiment with HOP-92 NSCLC. In addition, the growth in the experiment on NCI-H522 lung is -31.8% (active); in the experiment on A549/ATCC NSCLC, 6.1% (active); with 786-0 renal, 13.4%; with COLO 205 colon it was 12.9%.
Turning to `CCCCCCCCCCn1cc[n+](C)c1`, the growth with NCI-H23 lung was 28.8%; in the experiment on NCI-H226 lung, 30.4%; with NCI-H322M lung, 57.1%; in the experiment on HOP-62 NSCLC it was 38.2%; with NCI-H460 lung it was 23.6%; with HOP-92 NSCLC, 51.9%. The growth in the experiment with NCI-H522 lung is -19.9% (active); with A549/ATCC NSCLC it was 32.6%; with 786-0 renal it was 47.8%; with COLO 205 colon it was 8.8% (active).
`Cc1cc(Cl)ccc1OC(C)C(=O)Nc1nnc(C2CC2)s1` (stereo not given): the growth in the experiment with NCI-H23 lung is 76.7%; in the experiment on NCI-H226 lung, 98.5%; with NCI-H322M lung, 124%; in the experiment on HOP-62 NSCLC, 94.7%; with NCI-H460 lung, 114%; in the experiment with HOP-92 NSCLC, 81.3%. Moreover, the growth in the experiment with NCI-H522 lung was 94.6%; with A549/ATCC NSCLC, 86.3%; in the experiment with 786-0 renal, 92.7%; with COLO 205 colon it was 105%.
Turning to `O=C(c1ccccc1)C(Cl)C(Cl)c1ccccc1` (stereo not given), the growth with NCI-H23 lung is 86.7%; in the experiment with NCI-H226 lung, 7.49% (active); in the experiment with NCI-H322M lung it was 106%; with HOP-62 NSCLC it was 110%; with NCI-H460 lung, 93.7%; with HOP-92 NSCLC it was 75.7%. For the same compound, the growth is -83.5% (active) with NCI-H522 lung, 92.7% in the experiment with A549/ATCC NSCLC, -17.8% (active) with 786-0 renal and -40.2% (active) with COLO 205 colon.
